Assay [1] has as its target Sphingosine kinase 1 (Homo sapiens) (UniProt Q9NYA1). The note with it: at 1 µM.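 Further: mean SPHK1 inhibition value reported from the GSK PKIS kinase panel screen.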
The target in assay [2] is T1, Sphingosine kinase 2 (Homo sapiens) (UniProt Q9NRA0).
T1 sequence (whole entry): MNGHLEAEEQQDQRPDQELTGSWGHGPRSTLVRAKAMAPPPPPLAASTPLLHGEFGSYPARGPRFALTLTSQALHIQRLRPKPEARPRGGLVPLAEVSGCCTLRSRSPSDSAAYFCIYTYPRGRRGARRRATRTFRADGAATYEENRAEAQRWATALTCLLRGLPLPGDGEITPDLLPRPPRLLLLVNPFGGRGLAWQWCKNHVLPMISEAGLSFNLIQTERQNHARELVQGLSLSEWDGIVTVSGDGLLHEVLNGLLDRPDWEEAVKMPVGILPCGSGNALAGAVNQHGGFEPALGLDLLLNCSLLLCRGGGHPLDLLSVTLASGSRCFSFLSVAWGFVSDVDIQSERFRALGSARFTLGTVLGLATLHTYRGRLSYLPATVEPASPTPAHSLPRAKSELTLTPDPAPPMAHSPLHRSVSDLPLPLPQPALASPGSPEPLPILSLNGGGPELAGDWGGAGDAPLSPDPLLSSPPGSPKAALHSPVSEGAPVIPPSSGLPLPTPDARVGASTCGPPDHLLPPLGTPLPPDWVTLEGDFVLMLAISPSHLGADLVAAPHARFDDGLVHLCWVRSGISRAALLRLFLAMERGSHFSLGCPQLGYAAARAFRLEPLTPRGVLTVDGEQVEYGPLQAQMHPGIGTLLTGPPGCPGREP
The note with it: at 0.1 µM.

The target of assay [3] is T1, Sphingosine kinase 2 (Homo sapiens). The note with it: at 1 µM.
The target of assay [4] is Casein kinase II subunit alpha (Homo sapiens) (UniProt P68400). The note with it: at 0.1 µM.
Sequence of Casein kinase II subunit alpha (Homo sapiens) (P68400 whole entry, looked up): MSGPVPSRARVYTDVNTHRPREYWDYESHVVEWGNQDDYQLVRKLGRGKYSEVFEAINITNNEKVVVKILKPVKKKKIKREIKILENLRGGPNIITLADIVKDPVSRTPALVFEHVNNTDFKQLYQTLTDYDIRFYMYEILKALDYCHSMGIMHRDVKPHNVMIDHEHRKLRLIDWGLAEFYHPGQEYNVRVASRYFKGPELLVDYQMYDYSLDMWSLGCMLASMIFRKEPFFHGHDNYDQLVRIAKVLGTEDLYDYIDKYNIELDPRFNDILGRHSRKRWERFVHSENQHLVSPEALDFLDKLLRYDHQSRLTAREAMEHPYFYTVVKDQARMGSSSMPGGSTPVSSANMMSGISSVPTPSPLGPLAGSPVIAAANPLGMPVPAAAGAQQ
Assay [5] shares this target. The note with it: at 1 µM.
Assay [6] concerns the target T2, Inhibitor of nuclear factor kappa-B kinase subunit alpha (Homo sapiens) (UniProt O15111).
T2 sequence (whole entry): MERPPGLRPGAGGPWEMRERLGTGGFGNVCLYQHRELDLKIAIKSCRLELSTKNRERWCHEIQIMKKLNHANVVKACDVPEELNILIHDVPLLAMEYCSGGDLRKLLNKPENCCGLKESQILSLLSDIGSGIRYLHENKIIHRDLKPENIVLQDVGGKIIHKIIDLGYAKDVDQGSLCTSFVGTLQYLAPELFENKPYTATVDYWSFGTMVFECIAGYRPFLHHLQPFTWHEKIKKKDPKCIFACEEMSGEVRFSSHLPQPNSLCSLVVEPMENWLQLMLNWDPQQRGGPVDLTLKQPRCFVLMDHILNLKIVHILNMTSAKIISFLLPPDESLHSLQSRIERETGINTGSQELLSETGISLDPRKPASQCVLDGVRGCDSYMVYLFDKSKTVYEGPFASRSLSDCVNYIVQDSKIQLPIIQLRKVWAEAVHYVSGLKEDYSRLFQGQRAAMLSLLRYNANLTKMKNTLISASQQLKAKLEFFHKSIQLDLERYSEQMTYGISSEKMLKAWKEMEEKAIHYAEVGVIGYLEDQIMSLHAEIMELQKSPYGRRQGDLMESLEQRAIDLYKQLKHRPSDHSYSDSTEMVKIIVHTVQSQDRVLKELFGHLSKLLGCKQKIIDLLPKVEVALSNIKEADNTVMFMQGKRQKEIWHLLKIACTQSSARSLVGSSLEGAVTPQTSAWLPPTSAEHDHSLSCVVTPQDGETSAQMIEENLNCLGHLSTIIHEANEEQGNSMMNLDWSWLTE
The note with it: at 0.1 µM.

For assay [7], the target named is T2, Inhibitor of nuclear factor kappa-B kinase subunit alpha (Homo sapiens). The note with it: at 1 µM.
For assay [8], the target named is T3, Inhibitor of nuclear factor kappa-B kinase subunit beta (Homo sapiens) (UniProt O14920).
T3 sequence (whole entry): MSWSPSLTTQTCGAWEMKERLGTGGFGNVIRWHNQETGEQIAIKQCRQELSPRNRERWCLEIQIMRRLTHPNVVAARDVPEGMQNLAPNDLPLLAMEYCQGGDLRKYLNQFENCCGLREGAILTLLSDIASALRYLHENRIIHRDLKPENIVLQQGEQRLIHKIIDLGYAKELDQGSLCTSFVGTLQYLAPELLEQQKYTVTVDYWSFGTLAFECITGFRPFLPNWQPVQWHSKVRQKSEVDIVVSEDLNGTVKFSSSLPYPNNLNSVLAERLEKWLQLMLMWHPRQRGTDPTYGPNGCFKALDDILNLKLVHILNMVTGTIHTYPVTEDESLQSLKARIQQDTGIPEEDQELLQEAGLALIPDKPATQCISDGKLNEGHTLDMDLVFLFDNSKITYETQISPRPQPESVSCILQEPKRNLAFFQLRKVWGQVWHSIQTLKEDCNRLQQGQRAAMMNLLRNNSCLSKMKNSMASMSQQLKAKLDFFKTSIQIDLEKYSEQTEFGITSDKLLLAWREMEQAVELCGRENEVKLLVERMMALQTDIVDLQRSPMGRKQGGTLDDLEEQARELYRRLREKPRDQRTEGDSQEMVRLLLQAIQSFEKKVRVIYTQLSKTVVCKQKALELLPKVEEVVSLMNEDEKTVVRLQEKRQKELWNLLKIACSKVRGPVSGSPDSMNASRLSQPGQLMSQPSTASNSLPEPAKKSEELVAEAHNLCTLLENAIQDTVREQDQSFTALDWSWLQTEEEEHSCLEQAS
The note with it: at 0.1 µM.

Assay [9] has as its target T3, Inhibitor of nuclear factor kappa-B kinase subunit beta (Homo sapiens). The note with it: at 1 µM.
In assay [10] the target is T4, Inhibitor of nuclear factor kappa-B kinase subunit epsilon (Homo sapiens) (UniProt Q14164).
T4 sequence (whole entry): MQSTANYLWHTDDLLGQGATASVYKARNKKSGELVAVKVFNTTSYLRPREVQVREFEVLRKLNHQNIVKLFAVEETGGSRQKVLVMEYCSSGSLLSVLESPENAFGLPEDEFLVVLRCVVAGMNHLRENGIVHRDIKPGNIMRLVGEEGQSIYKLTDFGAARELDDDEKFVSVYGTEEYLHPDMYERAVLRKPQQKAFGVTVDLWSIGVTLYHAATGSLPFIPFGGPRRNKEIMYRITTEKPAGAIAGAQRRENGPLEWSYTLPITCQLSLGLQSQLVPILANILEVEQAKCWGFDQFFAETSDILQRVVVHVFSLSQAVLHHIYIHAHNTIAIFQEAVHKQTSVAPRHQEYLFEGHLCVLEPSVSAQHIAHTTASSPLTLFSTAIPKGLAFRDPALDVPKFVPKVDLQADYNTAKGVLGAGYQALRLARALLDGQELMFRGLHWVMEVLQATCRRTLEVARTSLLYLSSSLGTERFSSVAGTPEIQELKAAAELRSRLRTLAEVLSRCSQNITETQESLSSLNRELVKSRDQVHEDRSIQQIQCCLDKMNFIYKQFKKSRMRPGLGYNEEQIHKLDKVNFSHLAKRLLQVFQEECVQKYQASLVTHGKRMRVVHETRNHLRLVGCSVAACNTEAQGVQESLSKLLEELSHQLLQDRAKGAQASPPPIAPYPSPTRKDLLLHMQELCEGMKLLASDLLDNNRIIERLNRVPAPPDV
The note with it: at 0.1 µM.

For assay [11], the target named is T4, Inhibitor of nuclear factor kappa-B kinase subunit epsilon (Homo sapiens). The note with it: at 1 µM.
The target in assay [12] is T5, Serine/threonine-protein kinase Nek1 (Homo sapiens) (UniProt Q96PY6).
T5 sequence (whole entry): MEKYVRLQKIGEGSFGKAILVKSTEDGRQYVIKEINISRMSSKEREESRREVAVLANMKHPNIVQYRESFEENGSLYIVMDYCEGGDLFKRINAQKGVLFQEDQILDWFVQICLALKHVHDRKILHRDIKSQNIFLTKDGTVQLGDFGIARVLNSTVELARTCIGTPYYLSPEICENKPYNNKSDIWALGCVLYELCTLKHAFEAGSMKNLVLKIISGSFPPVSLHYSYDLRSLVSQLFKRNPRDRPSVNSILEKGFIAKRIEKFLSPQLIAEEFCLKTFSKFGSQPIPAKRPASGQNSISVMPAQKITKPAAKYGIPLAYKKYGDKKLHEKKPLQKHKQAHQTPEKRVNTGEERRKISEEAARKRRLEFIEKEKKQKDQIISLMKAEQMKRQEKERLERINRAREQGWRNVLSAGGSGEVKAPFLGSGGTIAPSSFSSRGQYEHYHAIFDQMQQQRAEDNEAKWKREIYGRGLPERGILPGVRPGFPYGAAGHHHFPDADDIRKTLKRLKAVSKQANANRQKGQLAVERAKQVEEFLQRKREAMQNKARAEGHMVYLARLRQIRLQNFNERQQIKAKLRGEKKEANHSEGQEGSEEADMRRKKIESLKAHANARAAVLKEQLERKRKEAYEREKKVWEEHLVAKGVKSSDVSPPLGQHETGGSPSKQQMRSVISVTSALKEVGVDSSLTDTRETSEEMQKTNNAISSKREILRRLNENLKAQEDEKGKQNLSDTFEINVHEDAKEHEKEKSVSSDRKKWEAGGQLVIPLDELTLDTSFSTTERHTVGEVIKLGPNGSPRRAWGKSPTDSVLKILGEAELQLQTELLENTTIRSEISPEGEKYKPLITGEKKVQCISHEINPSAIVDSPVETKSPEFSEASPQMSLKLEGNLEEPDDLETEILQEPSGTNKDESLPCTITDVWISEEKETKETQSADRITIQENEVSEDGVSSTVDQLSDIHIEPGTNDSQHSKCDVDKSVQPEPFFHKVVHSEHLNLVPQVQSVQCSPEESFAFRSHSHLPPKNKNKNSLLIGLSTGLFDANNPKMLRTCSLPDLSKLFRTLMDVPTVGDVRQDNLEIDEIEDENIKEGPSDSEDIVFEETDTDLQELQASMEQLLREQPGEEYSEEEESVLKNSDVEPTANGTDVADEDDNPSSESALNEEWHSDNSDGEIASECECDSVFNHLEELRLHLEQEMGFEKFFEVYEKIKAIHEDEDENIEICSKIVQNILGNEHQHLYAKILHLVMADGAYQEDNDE
The note with it: at 0.1 µM.

The target in assay [13] is T5, Serine/threonine-protein kinase Nek1 (Homo sapiens). The note with it: at 1 µM.
Assay [14] has as its target T6, Serine/threonine-protein kinase Nek2 (Homo sapiens) (UniProt P51955).
T6 sequence (whole entry): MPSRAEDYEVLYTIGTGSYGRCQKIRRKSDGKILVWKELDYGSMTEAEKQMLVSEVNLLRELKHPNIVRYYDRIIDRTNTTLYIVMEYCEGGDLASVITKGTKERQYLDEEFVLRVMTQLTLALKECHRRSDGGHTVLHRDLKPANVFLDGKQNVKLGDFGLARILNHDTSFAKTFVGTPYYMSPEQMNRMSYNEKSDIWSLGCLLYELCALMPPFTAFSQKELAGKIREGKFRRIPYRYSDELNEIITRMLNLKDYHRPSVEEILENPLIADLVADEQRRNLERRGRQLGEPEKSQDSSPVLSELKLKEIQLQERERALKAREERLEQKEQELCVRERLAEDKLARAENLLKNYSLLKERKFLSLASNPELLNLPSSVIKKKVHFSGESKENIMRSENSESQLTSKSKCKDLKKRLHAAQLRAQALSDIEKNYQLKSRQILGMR
The note with it: at 0.1 µM.

The target in assay [15] is T6, Serine/threonine-protein kinase Nek2 (Homo sapiens). The note with it: at 1 µM.
The target of assay [16] is Serine/threonine-protein kinase Nek6 (Homo sapiens) (UniProt Q9HC98). The note with it: at 0.1 µM.
Sequence of Serine/threonine-protein kinase Nek6 (Homo sapiens) (Q9HC98 whole entry): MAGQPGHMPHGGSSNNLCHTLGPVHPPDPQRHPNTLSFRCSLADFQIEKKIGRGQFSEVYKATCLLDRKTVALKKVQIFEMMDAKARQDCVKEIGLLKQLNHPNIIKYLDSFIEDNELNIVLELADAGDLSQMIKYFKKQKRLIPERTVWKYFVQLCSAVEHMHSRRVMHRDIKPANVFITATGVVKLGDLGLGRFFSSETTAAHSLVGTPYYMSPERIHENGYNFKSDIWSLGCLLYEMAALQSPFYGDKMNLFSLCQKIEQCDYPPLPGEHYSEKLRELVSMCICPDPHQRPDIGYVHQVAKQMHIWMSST
Assay [17] shares this target. The note with it: at 1 µM.
For assay [18], the target named is Serine/threonine-protein kinase Nek7 (Homo sapiens) (UniProt Q8TDX7). The note with it: at 0.1 µM.
Sequence of Serine/threonine-protein kinase Nek7 (Homo sapiens) (Q8TDX7 whole entry, looked up): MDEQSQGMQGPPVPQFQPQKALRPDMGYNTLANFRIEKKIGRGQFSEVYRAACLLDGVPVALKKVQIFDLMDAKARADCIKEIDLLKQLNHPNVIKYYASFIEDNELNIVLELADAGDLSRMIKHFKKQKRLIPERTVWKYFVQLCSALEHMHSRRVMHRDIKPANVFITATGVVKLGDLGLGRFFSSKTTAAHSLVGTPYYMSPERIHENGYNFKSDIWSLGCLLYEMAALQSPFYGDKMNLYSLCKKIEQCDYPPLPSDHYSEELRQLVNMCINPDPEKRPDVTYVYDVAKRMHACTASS
For assay [19] the target is unchanged. The note with it: at 1 µM.
The target of assay [20] is T7, Serine/threonine-protein kinase Nek9 (Homo sapiens) (UniProt Q8TD19).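 Further: reported value is the mean percent inhibition of NEK9.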
T7 sequence (whole entry): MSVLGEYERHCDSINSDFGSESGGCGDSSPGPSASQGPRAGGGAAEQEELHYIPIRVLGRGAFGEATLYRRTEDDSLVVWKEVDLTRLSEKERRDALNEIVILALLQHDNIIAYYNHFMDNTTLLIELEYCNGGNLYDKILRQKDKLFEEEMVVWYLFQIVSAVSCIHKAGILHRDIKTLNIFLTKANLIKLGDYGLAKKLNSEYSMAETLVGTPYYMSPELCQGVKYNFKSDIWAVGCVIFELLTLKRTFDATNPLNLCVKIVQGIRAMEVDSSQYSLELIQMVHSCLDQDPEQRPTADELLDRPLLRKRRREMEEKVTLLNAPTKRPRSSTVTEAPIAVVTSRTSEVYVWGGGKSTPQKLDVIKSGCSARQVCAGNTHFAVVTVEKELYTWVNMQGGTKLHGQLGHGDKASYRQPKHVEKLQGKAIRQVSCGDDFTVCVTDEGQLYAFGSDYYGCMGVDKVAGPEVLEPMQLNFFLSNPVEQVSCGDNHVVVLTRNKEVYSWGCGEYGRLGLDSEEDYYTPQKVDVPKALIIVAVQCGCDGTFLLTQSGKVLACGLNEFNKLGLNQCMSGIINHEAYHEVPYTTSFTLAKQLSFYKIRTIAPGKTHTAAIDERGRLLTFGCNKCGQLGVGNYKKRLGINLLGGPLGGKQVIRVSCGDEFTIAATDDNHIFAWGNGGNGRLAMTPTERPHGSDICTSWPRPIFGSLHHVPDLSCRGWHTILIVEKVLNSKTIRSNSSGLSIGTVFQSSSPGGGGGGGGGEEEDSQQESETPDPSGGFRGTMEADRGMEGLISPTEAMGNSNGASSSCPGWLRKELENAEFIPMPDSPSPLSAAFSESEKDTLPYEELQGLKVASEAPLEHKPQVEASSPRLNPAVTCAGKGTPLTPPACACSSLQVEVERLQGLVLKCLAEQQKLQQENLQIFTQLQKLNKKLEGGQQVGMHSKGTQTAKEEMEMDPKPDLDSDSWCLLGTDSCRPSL
The note with it: at 0.1 µM.

Sequence of Sphingosine kinase 1 (Homo sapiens) (Q9NYA1 whole entry): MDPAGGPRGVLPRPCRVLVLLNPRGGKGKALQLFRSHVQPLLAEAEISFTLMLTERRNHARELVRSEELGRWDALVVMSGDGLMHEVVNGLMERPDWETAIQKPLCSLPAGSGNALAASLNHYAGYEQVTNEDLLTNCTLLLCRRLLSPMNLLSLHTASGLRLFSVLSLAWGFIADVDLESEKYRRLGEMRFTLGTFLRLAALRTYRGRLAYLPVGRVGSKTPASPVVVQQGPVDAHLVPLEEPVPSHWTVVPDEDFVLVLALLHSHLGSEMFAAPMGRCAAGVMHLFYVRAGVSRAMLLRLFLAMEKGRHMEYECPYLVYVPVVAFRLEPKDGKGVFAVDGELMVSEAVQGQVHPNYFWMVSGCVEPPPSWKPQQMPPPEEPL

With `COc1cc(/C=N/Nc2ncnc3[nH]ncc23)ccc1O`, the inhibition is -2.47% in assay [1]; 0.06% in assay [2]; 0.42% in [3]; 8.38% in assay [4]; 34.8% in assay [5]; 14.9% in [6]. The inhibition in assay [7] stood at 62%; in assay [8], 5.05%; in assay [9] it was 13.6%; in assay [10], 0.87%; in assay [11], 96.3%; in [12], 3.25%. The inhibition was found to be 12% in [13]; 3.52% in [14]; 4.62% in [15]; 4.45% in assay [16]; 5.85% in [17]; 4.07% in assay [18]. In addition, the inhibition in assay [19] came to 5.51%; in assay [20] it was 0.45%.

What is called inhibition is the drop in the measured response relative to a control, in per cent.

Values taken from ChEMBL document CHEMBL1961873, “Compounds: GSK PKIS; Assays: Nanosyn kinase panel” (2012).
